Source: the supplement of paper PMC12645437, “Orthogonal IMiD-Degron Pairs Induce Selective Protein Degradation in Cells” (ACS Chemical Biology, 2025)
Whole data set: some 8,300 sequences, median “log2 fold change of degron read counts, EGFP-low vs EGFP+ sorted cells (limma voom), compound-induced degradation” near -1.1, cut for the highest 2% near 3.2. The sample as a whole holds a higher share of the highest values than the screen did.

T1: CRBN, Q96SW2
T1 chain: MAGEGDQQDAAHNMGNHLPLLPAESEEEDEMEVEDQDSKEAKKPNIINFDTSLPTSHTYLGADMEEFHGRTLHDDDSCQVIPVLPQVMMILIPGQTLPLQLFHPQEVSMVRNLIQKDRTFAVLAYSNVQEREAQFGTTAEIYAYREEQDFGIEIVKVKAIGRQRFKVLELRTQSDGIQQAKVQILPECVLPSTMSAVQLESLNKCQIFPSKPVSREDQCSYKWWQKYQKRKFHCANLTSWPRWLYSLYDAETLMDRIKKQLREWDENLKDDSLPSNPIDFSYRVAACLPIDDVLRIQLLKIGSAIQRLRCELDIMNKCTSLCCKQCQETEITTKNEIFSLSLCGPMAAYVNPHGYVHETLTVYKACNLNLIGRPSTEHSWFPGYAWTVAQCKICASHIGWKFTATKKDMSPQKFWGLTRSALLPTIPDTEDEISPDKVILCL


Biological target: T1, CRBN, Q96SW2
Assay: log2 fold change of degron read counts, EGFP-low vs EGFP+ sorted cells (limma voom), compound-induced degradation; higher = more compound-induced degradation of the degron-EGFP fusion; degrons are variants of IKZF1/3 zinc finger 2; compound dose not given here
Details: Jurkat, 18 h
Procedure: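 Pooled library of 8380 IKZF3 ZF2 degron mutants (positions 146-167 varied within the IKZF3 130-189 degron; only the varied core is printed, flanks not printed) fused to EGFP with IRES-mCherry, lentivirally expressed in Jurkat cells. mCherry+ cells were treated with one IMiD compound for 18 h (dose not stated) and FACS-sorted into EGFP-low and EGFP+ populations. Degron sequences were counted by NGS, and log2FC (EGFP-low vs EGFP+) was estimated by limma voom over 3 biological replicates.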

[1] = compound: compound 19 (5-tert-butyl-thalidomide)
[2] = compound: compound 22 (5-morpholino-thalidomide)
[3] = compound: compound 33 (diphenyl IMiD analogue)
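Further: pooled lentiviral library of zinc finger degron-EGFP fusions in mCherry-positive Jurkat cells, FACS-sorted after compound exposure, with degron abundance counted by next-generation sequencing.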

Sequence	log2 fold change of degron read counts [1]	log2 fold change of degron read counts [2]	log2 fold change of degron read counts [3]	log2 fold change of degron read counts (compound: thalidomide)
FWCPICGHQFTQKGNLLRHIKL [46F_47W_49P_50I_52G_53H_54Q_55F_67L_, Q9UKT9]	-1.19	0.164	-0.157	-0.942
FHCNVCGALFTQKGNLLRHIKL [46F_47H_49N_50V_52G_53A_54L_55F_67L_, Q9UKT9]	-1.06	-1.21	-0.823	-1.55
LTCEICGFDCTQKGNLLRHIKL [46L_47T_49E_50I_52G_53F_54D_55C_67L_, Q9UKT9]	-3.24	-2.7	-2.79	-2.46
LLCNQCGFACTQKGNLLRHIKL [46L_47L_49N_50Q_52G_53F_54A_55C_67L_, Q9UKT9]	-2.26	-2.6	-2.27	-1.53
FVCNQCGATFTQKGNLLRHIKL [46F_47V_49N_50Q_52G_53A_54T_55F_67L_, Q9UKT9]	-2.74	-1.56	-1.1	-1.67
FMCEQCGAYFTQKGNLLRHIKL [46F_47M_49E_50Q_52G_53A_54Y_55F_67L_, Q9UKT9]	-2.39	-2.36	-0.295	-2.25
LTCEICGFICTQKGNLLRHIKL [46L_47T_49E_50I_52G_53F_54I_55C_67L_, Q9UKT9]	-0.462	-0.661	0.241	1.1
FKCDVCGAPFTQKGNLLRHIKL [46F_47K_49D_50V_52G_53A_54P_55F_67L_, Q9UKT9]	-0.146	-0.607	-2.1	0.295
FWCDVCGARFTQKGNLLRHIKL [46F_47W_49D_50V_52G_53A_54R_55F_67L_, Q9UKT9]	2.89	3.6	0.211	0.033
FHCDVCGARFTQKGNLLRHIKL [46F_47H_49D_50V_52G_53A_54R_55F_67L_, Q9UKT9]	0.448	0.585	-1.42	-1.6
FGCDVCGARFTQKGNLLRHIKL [46F_47G_49D_50V_52G_53A_54R_55F_67L_, Q9UKT9]	1.49	-0.377	-1.65	-0.568
FDCDVCGARFTQKGNLLRHIKL [46F_47D_49D_50V_52G_53A_54R_55F_67L_, Q9UKT9]	0.864	-0.479	-1.77	-0.643
FFCDVCGARFTQKGNLLRHIKL [46F_47F_49D_50V_52G_53A_54R_55F_67L_, Q9UKT9]	3.5	3.15	0.549	-0.102
FYCDVCGARFTQKGNLLRHIKL [46F_47Y_49D_50V_52G_53A_54R_55F_67L_, Q9UKT9]	3.21	3.28	0.5	-0.569
FVCDVCGARFTQKGNLLRHIKL [46F_47V_49D_50V_52G_53A_54R_55F_67L_, Q9UKT9]	-0.856	0.623	-0.882	0.963
FMCDVCGARFTQKGNLLRHIKL [46F_47M_49D_50V_52G_53A_54R_55F_67L_, Q9UKT9]	-1.48	-1.88	0.0127	-0.773
FLCDVCGARFTQKGNLLRHIKL [46F_47L_49D_50V_52G_53A_54R_55F_67L_, Q9UKT9]	-1.59	-2.29	-1.43	-0.242
FCCDQCGAVFTQKGNLLRHIKL [46F_47C_49D_50Q_52G_53A_54V_55F_67L_, Q9UKT9]	-2.49	-1.9	-0.705	-2.14
FECDVCGAHFTQKGNLLRHIKL [46F_47E_49D_50V_52G_53A_54H_55F_67L_, Q9UKT9]	-2.74	-4.09	-1.55	-1.76
